# Shown are actives, neighbours in structure and some others; about 1.6% of the full set was active somewhere.
# KCNQ2 pot = enhances the rat KCNQ2 potassium channel; AID 2239; O88943; CHO-K1 KCNQ2, FluxOR thallium flux fluorescence; active compounds read high; actives 0.54% (n = 310,000); B-score at 10 µM;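 active means fluorescence ratio B-score at least 3 SD of library B-scores, with initial fluorescence B-score within 3 of them, cut at about 5.3 in these data; same plate scores as AID 2156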;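 further: B-score of peak minus minimum over baseline fluorescence ratio after K+ and Tl+ stimulus; positive B-score means potentiation of KCNQ2 with more thallium influx and brighter signal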
# Target sequence (O88943 whole entry, looked up): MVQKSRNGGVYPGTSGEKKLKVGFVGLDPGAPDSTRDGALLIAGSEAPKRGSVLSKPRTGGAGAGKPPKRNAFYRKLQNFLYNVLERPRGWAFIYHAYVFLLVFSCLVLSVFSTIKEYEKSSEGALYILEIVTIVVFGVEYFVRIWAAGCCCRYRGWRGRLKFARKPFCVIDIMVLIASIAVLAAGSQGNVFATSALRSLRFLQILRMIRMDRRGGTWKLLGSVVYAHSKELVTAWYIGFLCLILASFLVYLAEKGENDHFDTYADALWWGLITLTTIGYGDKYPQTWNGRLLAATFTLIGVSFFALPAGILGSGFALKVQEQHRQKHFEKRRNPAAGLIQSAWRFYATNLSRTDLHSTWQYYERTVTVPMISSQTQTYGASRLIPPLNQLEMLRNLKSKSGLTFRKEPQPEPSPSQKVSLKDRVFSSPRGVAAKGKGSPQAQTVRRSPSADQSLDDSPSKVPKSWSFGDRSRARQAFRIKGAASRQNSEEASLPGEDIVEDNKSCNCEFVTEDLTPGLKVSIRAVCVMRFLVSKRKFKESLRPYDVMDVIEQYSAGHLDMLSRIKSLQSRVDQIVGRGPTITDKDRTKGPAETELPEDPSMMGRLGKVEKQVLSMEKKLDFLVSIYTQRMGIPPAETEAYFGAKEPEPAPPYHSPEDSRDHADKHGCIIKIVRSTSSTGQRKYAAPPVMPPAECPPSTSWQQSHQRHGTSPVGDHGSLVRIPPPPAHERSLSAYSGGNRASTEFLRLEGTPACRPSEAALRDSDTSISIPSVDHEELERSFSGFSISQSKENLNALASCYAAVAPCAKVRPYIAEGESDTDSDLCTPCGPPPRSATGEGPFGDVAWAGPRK
# KCNQ2 inh = KCNQ2 (rat) channel inhibition | O88943 | AID 2156 | CHO-K1 KCNQ2, FluxOR thallium flux, 20 min; active compounds read low | actives 1.1% (n = 310,000) | B-score at 10 µM;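 active means fluorescence ratio B-score at most minus 3 library SDs, with starting brightness B-score within 2 library SDs, cut at about -5.5 in these data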
# Kir21 conf inh = confirmation of mouse Kir2.1 potassium channel inhibitors | Kir2.1-expressing cells, FluxOR thallium flux fluorescence; active compounds read low | shares compounds with KCNQ2 pot | Tl flux remaining, % of negative control (active compounds read low), % at 10 µM | AID 2032 | actives 41% (n = 2,300);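 active means Primary-screen hit whose thallium flux fell at least 3 control SD below untreated wells in both duplicates, with normal baseline fluorescence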;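 further: 0% = blank wells without stimulus and 100% = stimulated no-compound controls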
# HEK293 Tl flux = parental HEK293 activity in Kir2.1 inhibitor counter-screen; FluxOR signal as % of negative control (100 = no effect), % at 10 µM; parental HEK293 cells, FluxOR thallium flux fluorescence; 0% = unstimulated blank wells; shares compounds with KCNQ2 pot; AID 2105; actives 19% (n = 2,300);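 active means dye signal at least 3 control SD above or below untreated wells in both duplicates, raw fluorescence within 3, either direction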;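 further: percent is based on the flux ratio of peak minus minimum fluorescence over baseline F0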
# CHO-K1 ctr = parental CHO-K1 activity in KCNQ2 potentiator counter-screen; shares compounds with KCNQ2 pot; parental CHO-K1 cells, FluxOR thallium flux fluorescence; zero = vehicle mean+3SD, 100% = vehicle-minus-blank window; activity increase over 3SD of controls, % at 10 µM; actives 43% (n = 1,200); AID 2282;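 active means signal rise of at least 3 SD above the untreated control mean, in both duplicate wells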;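 further: counter screen of KCNQ2 potentiator hits so any rise reflects channel-independent effects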
# KCNQ1 pot spec = human KCNQ1 counter-target activity of KCNQ2 potentiators. actives 28% (n = 1,200). AID 2283. CHO KCNQ1 stable, FluxOR thallium flux fluorescence; beyond 3SD, as % of vehicle-control signal. activation over 3SD threshold, % at 10 µM. shares compounds with KCNQ2 pot;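 active means fluorescence ratio rise of at least 3 SD of vehicle wells above their mean, in both replicate wells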;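 further: 0% = vehicle mean plus 3 SD and 100% = vehicle minus unstimulated blank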
# KCNQ2 pot confirm = rat KCNQ2 channel potentiator confirmation. potentiation, less the hit threshold, % at 10 µM. actives 68% (n = 1,200). CHO-KCNQ2 cells, FluxOR thallium flux fluorescence. shares compounds with KCNQ2 pot. AID 2287;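 active means fluorescence ratio rising 3 SD or more over the vehicle control mean in both replicates, plus primary screen hit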;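 further: peak minus minimum thallium fluorescence divided by baseline after K/Tl stimulus; 0% = vehicle mean plus 3 SD and 100% = vehicle minus unstimulated blank difference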
# Kir21 spec = selectivity of KCNQ2 potentiators: effect on mouse Kir2.1; HEK293 Kir2.1, FluxOR thallium flux fluorescence; actives 2% (n = 1,200); shares compounds with KCNQ2 pot; activity over 3SD threshold, % at 10 µM;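 active means fluorescence ratio rise of at least 3 SD above the vehicle-control mean, seen in both replicates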;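 further: 0% = vehicle mean plus 3 SD and 100% = vehicle minus no-stimulus blank window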
# KCNQ2 W236L MoA = potentiates the retigabine-insensitive rat KCNQ2 W236L mutant channel; actives 10% (n = 940); CHO KCNQ2-W236L, automated patch clamp current; AID 2558; current increase over 3SD of negative controls (%), active compounds read high, % at 25 µM; shares compounds with KCNQ2 pot;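 active means current increase at least 3 SD of the untreated controls above them in both duplicate recordings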
# * hit, by the source's call; i = inactive; x = not tested or not shown.
SMILES,KCNQ2 pot,KCNQ2 inh,Kir21 conf inh,HEK293 Tl flux,others
COc1cc(CNc2ccc(N3CCN(C(C)=O)CC3)cc2)ccc1OCc1ccccc1,x,i,x,x,
Cc1ccc(OS(=O)(=O)c2ccc(N3C(=O)CCC3=O)cc2)cc1,x,i,x,x,
Clc1ccc2nc(-c3ccc(Cl)nc3)[nH]c2c1,6.9*,i,i,i,CHO-K1 ctr=-7;KCNQ1 pot spec=57*;KCNQ2 pot confirm=5.7*;Kir21 spec=-17;KCNQ2 W236L MoA=3.5%*
N#Cc1nc(COc2ccc(F)cc2)oc1N1CCCC1,x,i,x,x,
COc1cc2c(cc1OC)CN(C(=O)CNS(=O)(=O)c1ccc(C)c(C)c1)CC2,x,i,x,x,
CC(=O)C(Cc1ccccc1)NC(=O)CCl (stereo unspecified),x,i,x,x,
CC(Oc1ccc(Cl)cc1Cl)C(=O)NCCCCc1ccccc1 (stereo unspecified),x,i,x,x,
C=CCNCCCOc1ccc(Cl)cc1C(C)(C)C,x,i,28%*,i,
O=C(CCNS(=O)(=O)c1ccccc1)N1CCC(Cc2ccccc2)CC1,10*,i,i,i,CHO-K1 ctr=14*;KCNQ1 pot spec=88*;KCNQ2 pot confirm=8.7*;Kir21 spec=-36;KCNQ2 W236L MoA=i
CCOC(=O)C1CCN(C(=O)COC(=O)c2nn(C)c(=O)c3ccccc23)CC1,1.5,i,x,x,
COc1cc(CNc2ccc(NC(C)=O)cc2)ccc1OCc1ccccc1C,5.5*,i,i,i,CHO-K1 ctr=-15;KCNQ1 pot spec=-22;KCNQ2 pot confirm=-16;Kir21 spec=-45
COc1ccccc1C(=O)NNC(=O)C(=O)NC1CCCCC1,8.5*,i,i,321%*,CHO-K1 ctr=-6;KCNQ1 pot spec=33*;KCNQ2 pot confirm=42*;Kir21 spec=-18;KCNQ2 W236L MoA=i
CCOC(=O)CSC1=C(C#N)C(c2ccc(F)cc2)C(C(C)=O)=C(C)N1 (stereo unspecified),8.1*,i,i,i,CHO-K1 ctr=14*;KCNQ1 pot spec=-20;KCNQ2 pot confirm=4.6*;Kir21 spec=-44;KCNQ2 W236L MoA=i
NC(=O)C1CCN(C(=O)c2ccc(OCC(=O)Nc3cccc(C(F)(F)F)c3)cc2)CC1,x,i,x,x,
CCCCOC(=O)Cn1c(=N)n(CCN2CCOCC2)c2ccccc21,x,i,x,x,
Cc1ccc(C(=O)N2CCN(S(=O)(=O)c3ccc(Br)cc3)CC2)o1,x,i,x,x,
CCOc1ccccc1NC(=O)NC(=O)N(C)S(=O)(=O)c1ccc(C)cc1,1.6,i,x,x,
Cn1c(SCC(=O)NC(=O)Nc2ccccc2)nnc1-c1ccncc1,1.1,i,x,x,
CCN(CC)c1ccc(S(=O)(=O)N2CCOCC2)cc1NC(=O)COC(=O)c1cccnc1SC,0.43,i,x,x,
CC(C)(C)NC(=O)C(c1ccncc1)N(C(=O)c1csnn1)c1cccc2ccccc12 (stereo unspecified),x,i,x,x,
Cc1cc(C)nc(OC(C(=O)O)C(OCc2ccccc2)(c2ccccc2)c2ccccc2)n1 (stereo unspecified),0.82,i,x,x,
CCSc1nnc(NC(=O)CC(C)C)s1,0.43,i,i,i,
CC1CCC(C(C)C)C(OC(=O)CSc2nccc(=O)[nH]2)C1 (stereo unspecified),x,i,x,x,
CCCOc1cccc(-c2cc(-c3n[nH]c(=S)n3CC)c3ccccc3n2)c1,26*,i,i,i,CHO-K1 ctr=115*;KCNQ1 pot spec=-20;KCNQ2 pot confirm=-20;Kir21 spec=-35
CCOC(=O)c1cnc2c(OC)cccc2c1Oc1ccccc1,x,i,48%*,i,
SMILES,KCNQ2 pot,KCNQ2 inh,Kir21 conf inh,HEK293 Tl flux,others
O=C(CS(=O)c1ccc(Br)cc1)N1CCOCC1 (stereo unspecified),1.9,i,x,x,
O=C(NC(=S)Nc1nc(-c2ccc([N+](=O)[O-])cc2)cs1)c1ccco1,10*,i,i,168%*,CHO-K1 ctr=-7;KCNQ1 pot spec=44*;KCNQ2 pot confirm=-7;Kir21 spec=-27
COc1ccc(S(=O)(=O)NCC2CCCN(C(=O)CCC(F)(F)F)C2)cc1 (stereo unspecified),x,i,x,x,
CC12CC3CC(C)(C1)CC(C(=O)NCc1cccnc1)(C3)C2,x,i,x,x,
Cc1ccc(S(=O)(=O)NNC(=O)C(O)(c2ccccc2C)c2ccccc2C)cc1,2.4,i,x,x,
CC(=O)Nc1ccc(S(=O)(=O)N2CCC(c3nnc(-c4ccc(C)cc4)o3)CC2)cc1,x,i,x,x,
CC(C)[C@H](NC(=O)NC1CCCC1)C(=O)O,0.19,i,x,x,
COc1ccccc1C(=O)NNC(=O)c1ccc(F)cc1,x,i,x,x,
CCc1cc(Br)ccc1NC(=S)NCCc1ccccc1,x,i,62%*,i,
CC(C)[C@H](NC(=O)OC(C)(C)C)c1nnc(S(=O)(=O)Cc2c(F)cccc2Cl)o1,0.91,i,x,x,
FC(F)(F)c1ccc(-c2csc(-c3ccno3)n2)cc1,x,i,x,x,
S=c1[nH]cnc2scc(-c3ccc(Br)cc3)c12,5.6*,i,i,194%*,CHO-K1 ctr=-3;KCNQ1 pot spec=-17;KCNQ2 pot confirm=-5;Kir21 spec=-20;KCNQ2 W236L MoA=i
CCCCCCn1c(=O)[nH]c2c(c1=O)CCC2,0.1,i,x,x,
CCN1CCN(C(=O)c2ccc(CS(=O)(=O)Cc3ccccc3C)o2)CC1,x,i,x,x,
COc1ccc(-c2[nH]n(-c3ccc([N+](=O)[O-])cc3)c(=O)c2C=NCCN2CCNCC2)cc1,x,i,x,x,
O=C(NC(=S)Nc1ccccc1Cl)c1csnn1,15*,i,i,408%*,CHO-K1 ctr=79*;KCNQ1 pot spec=-19;KCNQ2 pot confirm=72*;Kir21 spec=-18;KCNQ2 W236L MoA=i
O=C(CCCc1ccccc1)NC12CC3CC(CC(C3)C1)C2,1.8,i,x,x,
O=C(NCC(c1ccco1)N1CCCCC1)c1ccc2c(c1)S(=O)(=O)c1ccccc1C2=O (stereo unspecified),x,i,x,x,
Cc1ccc2nc(Cl)c(CNCc3ccccc3)cc2c1,x,i,20%*,i,
CCCC/C=C/C(NC(=O)CCc1ccccc1)c1ccccc1 (stereo unspecified),x,i,x,x,
Cc1ccc(CSc2nnc(CCNC(=O)OC(C)(C)C)o2)cc1,x,i,29%*,i,
Nc1c(Cl)cc(-c2csc(N3CCCC3c3nc4cc(Cl)c(Cl)cc4n3CCCO)n2)cc1Cl (stereo unspecified),x,i,x,x,
COc1ccc(CCNC(=O)c2cccc(Br)c2)cc1OC,x,i,x,x,
Cn1c(=O)oc2cc(S(=O)(=O)Nc3ccc(F)cc3)ccc21,x,i,x,x,
